Of roughly 7,900 targets only a part is listed; those with a hit were picked by preference. About 0.6% of all pairs of compound and target were hits.
Tests used:
Assay in all cases: log2 fold change, soluble protein after heating vs DMSO (PISA); higher = thermal stabilisation; K562 cells, 10 uM, 30 min; active = over 0.2 and 3.5 SD of the protein, either way, in both replicates (recomputed)
bafetinib = compound: Cc1ccc(NC(=O)c2ccc(CN3CC[C@H](N(C)C)C3)c(C(F)(F)F)c2)cc1Nc1nccc(-c2cncnc2)n1 [bafetinib]
Procedure, shortened: (§1)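 Aliquots of K562 cells (2×10^6 cells/mL) treated with 10 μM compound for 30 min were heated for 3 min over 48°C-58°C. After pooling and extraction in PBS with 0.5% NP-40 at 4°C, soluble protein from a 21,000xg, 90 min spin was quantified by TMTpro 16plex LC-MS/MS with channel sums equalised. Thermal stability is expressed against control samples, from duplicates, as a log2 fold change.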

[1] = compound: Cc1cccc(CC(=O)N2CCc3c2ccc(-c2cn(C)c4ncnc(N)c24)c3F)n1
Procedure, shortened: as §1

nilotinib = compound: Cc1cn(-c2cc(NC(=O)c3ccc(C)c(Nc4nccc(-c5cccnc5)n4)c3)cc(C(F)(F)F)c2)cn1 [nilotinib]
Procedure, shortened: as §1

[2] = compound: Cc1nc(Nc2n[nH]c3c2CN(C(=O)N[C@H](CN(C)C)c2ccccc2)C3(C)C)c2sccc2n1
Procedure, shortened: as §1

dasatinib = compound: Cc1nc(Nc2ncc(C(=O)Nc3c(C)cccc3Cl)s2)cc(N2CCN(CCO)CC2)n1 [dasatinib]
Procedure, shortened: as §1

[3] = compound: Cc1ncc(-c2ccnc(Nc3ccc(S(C)(=O)=O)cc3)n2)n1C(C)C
Procedure, shortened: as §1

[4] = compound: Cn1cc(-c2ccc3c(c2)CCN3C(=O)Cc2cccc(C(F)(F)F)c2)c2c(N)ncnc21
Procedure, shortened: as §1

[5] = compound: Cn1cc(-c2ccc3nnc(C(F)(F)c4ccc5ncccc5c4)n3n2)cn1
Procedure, shortened: as §1

tipifarnib = compound: Cn1cncc1[C@@](N)(c1ccc(Cl)cc1)c1ccc2c(c1)c(-c1cccc(Cl)c1)cc(=O)n2C [tipifarnib]
Procedure, shortened: as §1

mubritinib = compound: FC(F)(F)c1ccc(/C=C/c2nc(COc3ccc(CCCCn4ccnn4)cc3)co2)cc1 [mubritinib]
Procedure, shortened: as §1

[6] = compound: NC(=O)Nc1cc(-c2cccc(F)c2)sc1C(=O)N[C@H]1CCCNC1
Procedure, shortened: as §1

[7] = compound: NC(=O)c1cnc(N[C@@H]2CCCC[C@@H]2N)nc1Nc1cccc(-n2nccn2)c1
Procedure, shortened: as §1

[8] = compound: NC1(c2ccc(-c3nc4ccn5c(=O)[nH]nc5c4cc3-c3ccccc3)cc2)CCC1
Procedure, shortened: as §1

[9] = compound: NCC(=O)Nc1ccc(-n2nc(C(F)(F)F)cc2-c2ccc3c(ccc4ccccc43)c2)cc1
Procedure, shortened: as §1

entinostat = compound: Nc1ccccc1NC(=O)c1ccc(CNC(=O)OCc2cccnc2)cc1 [entinostat]
Procedure, shortened: as §1

vorinostat = compound: O=C(CCCCCCC(=O)Nc1ccccc1)NO [vorinostat]
Procedure, shortened: as §1

citarinostat = compound: O=C(CCCCCCNC(=O)c1cnc(N(c2ccccc2)c2ccccc2Cl)nc1)NO [citarinostat]
Procedure, shortened: as §1

silmitasertib = compound: O=C(O)c1ccc2c(c1)nc(Nc1cccc(Cl)c1)c1ccncc12 [silmitasertib]
Procedure, shortened: as §1

[10] = compound: O=C1NC(=O)C(c2cnc3ccccn23)=C1c1cn2c3c(cc(F)cc13)CN(C(=O)N1CCCCC1)CC2
Procedure, shortened: as §1

[11] = compound: c1cc(OCCN2CCCCC2)cc(-c2n[nH]c3ccc(-c4nnc[nH]4)cc23)c1
Procedure, shortened: as §1

Measured: log2 fold change

VPS8 (UniProt Q8N3P4)
inactive: bafetinib 0.073 | [1] 0.043 | nilotinib -0.162 | [2] -0.018 | dasatinib -0.107 | [3] 0.035 | [4] -0.018 | [5] -0.083 | tipifarnib -0.078 | mubritinib 0.043 | [6] -0.035 | [7] -0.125 | [8] -0.15 | [9] -0.088 | entinostat 0.077 | vorinostat 0.158 | citarinostat -0.004 | silmitasertib 0.078 | [10] -0.006 | [11] -0.012

XPNPEP3 (UniProt Q9NQH7)
inactive: bafetinib -0.06 | [1] 0.008 | nilotinib -0.034 | [2] 0.027 | dasatinib 0.021 | [3] -0.041 | [4] 0.092 | [5] -0.031 | tipifarnib -0.065 | mubritinib 0.02 | [6] 0.034 | [7] -0.007 | [8] -0.074 | [9] 0 | entinostat -0.024 | vorinostat -0.002 | citarinostat -0.007 | silmitasertib -0.004 | [10] -0.02 | [11] -0.022

TRAPPC3 (UniProt O43617)
Chain of UniProt O43617 (O43617 whole entry, looked up): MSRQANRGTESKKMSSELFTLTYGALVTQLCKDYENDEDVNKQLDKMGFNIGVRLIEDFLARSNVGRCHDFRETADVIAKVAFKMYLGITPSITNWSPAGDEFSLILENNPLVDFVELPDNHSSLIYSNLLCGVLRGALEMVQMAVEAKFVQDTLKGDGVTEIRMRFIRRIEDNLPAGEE
inactive: bafetinib -0.033 | [1] 0.003 | nilotinib -0.007 | [2] -0.023 | dasatinib -0.021 | [3] -0.001 | [4] 0.025 | [5] 0.041 | tipifarnib -0.047 | mubritinib 0.035 | [6] 0.017 | [7] -0.056 | [8] -0.145 | [9] -0.058 | entinostat 0.022 | vorinostat 0.004 | citarinostat 0.038 | silmitasertib 0.032 | [10] 0 | [11] -0.048

USP9X (UniProt Q93008)
inactive: bafetinib -0.016 | [1] 0.071 | nilotinib -0.099 | [2] -0.056 | dasatinib -0.122 | [3] -0.004 | [4] -0.052 | [5] -0.021 | tipifarnib -0.126 | mubritinib 0.052 | [6] 0 | [7] -0.062 | [8] -0.174 | [9] -0.041 | entinostat 0.037 | vorinostat 0.06 | citarinostat 0.032 | silmitasertib 0.017 | [10] -0.015 | [11] -0.056

TOMM20 (UniProt Q15388)
Chain of UniProt Q15388 (Q15388 whole entry, looked up): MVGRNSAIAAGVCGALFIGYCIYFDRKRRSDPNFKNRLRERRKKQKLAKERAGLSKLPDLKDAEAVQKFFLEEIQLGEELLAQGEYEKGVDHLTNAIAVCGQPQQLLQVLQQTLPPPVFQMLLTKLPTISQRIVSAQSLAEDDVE
inactive: bafetinib -0.194 | [1] -0.035 | nilotinib -0.002 | [2] -0.031 | dasatinib 0.039 | [3] 0.01 | [4] 0.003 | [5] 0.006 | tipifarnib -0.095 | mubritinib 0.017 | [6] 0.008 | [7] -0.034 | [8] -0.023 | [9] -0.131 | entinostat 0.01 | vorinostat 0.031 | citarinostat -0.088 | silmitasertib -0.006 | [10] -0.088 | [11] -0.01

VPS18 (UniProt Q9P253)
inactive: bafetinib -0.097 | [1] 0.059 | nilotinib -0.052 | [2] -0.069 | dasatinib -0.194 | [3] -0.022 | [4] 0.086 | [5] 0.089 | tipifarnib -0.047 | mubritinib 0.088 | [6] 0.019 | [7] -0.13 | [8] -0.216 | [9] 0.079 | entinostat 0.08 | vorinostat 0.089 | citarinostat 0.009 | silmitasertib 0.005 | [10] 0.023 | [11] 0.005

TRAM1 (UniProt Q15629)
inactive: bafetinib -0.152 | [1] 0.117 | nilotinib -0.075 | [2] 0.074 | dasatinib -0.138 | [3] 0.072 | [4] -0.07 | [5] 0.02 | tipifarnib -0.152 | mubritinib -0.022 | [6] -0.104 | [7] -0.073 | [8] -0.162 | [9] -0.196 | entinostat -0.075 | vorinostat 0.034 | citarinostat -0.083 | silmitasertib 0.066 | [10] 0.025 | [11] -0.021

USP34 (UniProt Q70CQ2)
Chain of UniProt Q70CQ2 (Q70CQ2 whole entry, looked up): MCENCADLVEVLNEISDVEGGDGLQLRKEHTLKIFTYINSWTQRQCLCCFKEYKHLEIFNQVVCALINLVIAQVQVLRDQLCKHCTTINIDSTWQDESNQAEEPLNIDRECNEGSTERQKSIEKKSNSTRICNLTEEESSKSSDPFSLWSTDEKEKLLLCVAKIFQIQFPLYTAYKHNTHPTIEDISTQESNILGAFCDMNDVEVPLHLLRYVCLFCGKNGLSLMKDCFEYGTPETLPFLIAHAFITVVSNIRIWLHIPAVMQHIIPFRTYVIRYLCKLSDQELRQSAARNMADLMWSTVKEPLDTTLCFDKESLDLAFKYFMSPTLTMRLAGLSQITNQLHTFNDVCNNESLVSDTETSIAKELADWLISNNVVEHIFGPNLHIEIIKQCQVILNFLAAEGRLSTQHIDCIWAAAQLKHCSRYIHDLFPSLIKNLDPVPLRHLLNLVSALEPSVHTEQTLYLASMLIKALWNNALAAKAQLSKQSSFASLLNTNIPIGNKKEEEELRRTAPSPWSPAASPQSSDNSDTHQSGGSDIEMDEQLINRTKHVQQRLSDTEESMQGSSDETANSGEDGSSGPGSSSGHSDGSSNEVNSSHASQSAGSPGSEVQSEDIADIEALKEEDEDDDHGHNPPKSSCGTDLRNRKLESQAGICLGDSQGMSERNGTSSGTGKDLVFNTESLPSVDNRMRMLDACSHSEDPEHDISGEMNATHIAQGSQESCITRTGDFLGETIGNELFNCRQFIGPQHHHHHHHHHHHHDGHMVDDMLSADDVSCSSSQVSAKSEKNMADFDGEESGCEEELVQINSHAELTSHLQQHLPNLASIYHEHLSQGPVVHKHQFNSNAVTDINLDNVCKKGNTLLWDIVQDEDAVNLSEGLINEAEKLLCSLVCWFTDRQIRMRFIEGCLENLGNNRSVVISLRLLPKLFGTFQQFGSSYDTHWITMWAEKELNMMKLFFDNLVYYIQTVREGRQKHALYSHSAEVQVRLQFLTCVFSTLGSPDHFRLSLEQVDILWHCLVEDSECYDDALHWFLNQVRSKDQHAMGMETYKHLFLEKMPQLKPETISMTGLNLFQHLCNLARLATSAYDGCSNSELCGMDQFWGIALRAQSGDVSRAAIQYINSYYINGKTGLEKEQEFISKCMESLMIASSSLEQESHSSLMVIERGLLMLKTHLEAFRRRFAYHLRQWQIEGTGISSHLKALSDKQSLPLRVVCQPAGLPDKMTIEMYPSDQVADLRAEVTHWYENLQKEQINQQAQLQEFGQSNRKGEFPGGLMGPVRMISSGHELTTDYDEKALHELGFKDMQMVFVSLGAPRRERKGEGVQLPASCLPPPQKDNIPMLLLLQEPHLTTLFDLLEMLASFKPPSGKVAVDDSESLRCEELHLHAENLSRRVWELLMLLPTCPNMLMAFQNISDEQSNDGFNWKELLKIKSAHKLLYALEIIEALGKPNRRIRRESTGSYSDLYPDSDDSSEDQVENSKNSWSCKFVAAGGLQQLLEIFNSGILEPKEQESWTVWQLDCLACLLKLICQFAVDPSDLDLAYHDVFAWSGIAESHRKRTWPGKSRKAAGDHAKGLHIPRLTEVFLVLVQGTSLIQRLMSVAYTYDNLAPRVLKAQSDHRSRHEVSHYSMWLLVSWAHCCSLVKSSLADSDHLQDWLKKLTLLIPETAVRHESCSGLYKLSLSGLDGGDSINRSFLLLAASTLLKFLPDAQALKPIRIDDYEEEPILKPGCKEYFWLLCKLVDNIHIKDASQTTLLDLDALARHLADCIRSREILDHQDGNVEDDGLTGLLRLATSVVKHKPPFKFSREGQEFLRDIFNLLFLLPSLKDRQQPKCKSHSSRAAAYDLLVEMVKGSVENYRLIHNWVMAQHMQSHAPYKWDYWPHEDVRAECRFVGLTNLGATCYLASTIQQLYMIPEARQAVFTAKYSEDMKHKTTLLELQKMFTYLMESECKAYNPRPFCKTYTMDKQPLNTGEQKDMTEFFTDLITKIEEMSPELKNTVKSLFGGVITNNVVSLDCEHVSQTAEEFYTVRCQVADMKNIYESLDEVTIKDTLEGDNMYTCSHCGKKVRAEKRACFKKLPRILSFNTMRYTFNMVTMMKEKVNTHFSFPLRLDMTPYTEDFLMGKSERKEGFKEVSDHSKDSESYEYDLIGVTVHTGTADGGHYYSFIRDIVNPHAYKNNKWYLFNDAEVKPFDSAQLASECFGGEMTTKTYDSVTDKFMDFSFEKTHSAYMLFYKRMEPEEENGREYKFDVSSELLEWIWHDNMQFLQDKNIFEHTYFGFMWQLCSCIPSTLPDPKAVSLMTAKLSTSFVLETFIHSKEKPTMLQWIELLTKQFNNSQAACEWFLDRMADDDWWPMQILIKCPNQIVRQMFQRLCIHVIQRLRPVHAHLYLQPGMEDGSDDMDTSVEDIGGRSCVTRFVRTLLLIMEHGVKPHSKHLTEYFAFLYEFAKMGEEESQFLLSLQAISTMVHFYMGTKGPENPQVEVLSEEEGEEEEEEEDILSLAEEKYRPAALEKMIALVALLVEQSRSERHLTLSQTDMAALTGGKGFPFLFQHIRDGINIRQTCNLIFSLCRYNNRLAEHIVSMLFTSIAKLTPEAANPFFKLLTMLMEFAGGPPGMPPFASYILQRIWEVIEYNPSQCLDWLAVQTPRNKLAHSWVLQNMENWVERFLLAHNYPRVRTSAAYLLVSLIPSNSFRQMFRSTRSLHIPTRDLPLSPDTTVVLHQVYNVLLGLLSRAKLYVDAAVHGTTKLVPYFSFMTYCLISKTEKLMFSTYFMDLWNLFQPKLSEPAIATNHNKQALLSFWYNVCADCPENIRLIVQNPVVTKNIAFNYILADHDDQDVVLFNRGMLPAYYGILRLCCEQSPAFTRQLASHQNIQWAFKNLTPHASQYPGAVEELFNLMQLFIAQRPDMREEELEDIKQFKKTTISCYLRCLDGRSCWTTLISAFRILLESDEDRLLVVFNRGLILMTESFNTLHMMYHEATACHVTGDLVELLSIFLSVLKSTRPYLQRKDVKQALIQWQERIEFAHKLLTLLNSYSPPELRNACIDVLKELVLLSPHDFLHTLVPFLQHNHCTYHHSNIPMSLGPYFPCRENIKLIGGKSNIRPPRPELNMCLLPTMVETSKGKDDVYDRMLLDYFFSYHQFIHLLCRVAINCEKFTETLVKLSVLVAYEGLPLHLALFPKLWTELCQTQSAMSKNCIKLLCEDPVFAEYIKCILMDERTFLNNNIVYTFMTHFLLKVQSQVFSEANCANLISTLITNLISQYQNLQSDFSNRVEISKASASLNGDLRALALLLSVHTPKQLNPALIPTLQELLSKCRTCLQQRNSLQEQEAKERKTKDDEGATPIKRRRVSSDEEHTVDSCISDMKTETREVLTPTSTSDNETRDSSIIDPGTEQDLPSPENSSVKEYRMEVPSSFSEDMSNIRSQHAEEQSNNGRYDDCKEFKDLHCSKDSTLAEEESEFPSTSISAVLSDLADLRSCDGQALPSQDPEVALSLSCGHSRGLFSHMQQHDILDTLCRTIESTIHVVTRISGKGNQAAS
inactive: bafetinib -0.004 | [1] -0.002 | nilotinib -0.054 | [2] 0.034 | dasatinib -0.141 | [3] -0.223 | [4] -0.012 | [5] 0.033 | tipifarnib -0.134 | mubritinib -0.049 | [6] 0.012 | [7] -0.08 | [8] -0.131 | [9] -0.02 | entinostat 0.024 | vorinostat 0.118 | citarinostat 0.123 | silmitasertib 0.045 | [10] -0.008 | [11] -0.074

WASHC3 (UniProt Q9Y3C0)
active: [8] -0.271
inactive: bafetinib -0.06 | [1] -0.032 | nilotinib -0.042 | [2] 0.001 | dasatinib 0.047 | [3] 0.028 | [4] 0.035 | [5] 0.048 | tipifarnib 0.029 | mubritinib 0.003 | [6] -0.037 | [7] 0.1 | [9] -0.029 | entinostat -0.011 | vorinostat -0.053 | citarinostat 0.016 | silmitasertib 0.075 | [10] -0.054 | [11] -0.005

WARS1 (UniProt G3V339)
inactive: [10] -0.387

UBE2J2 isoform 3 (UniProt Q8N2K1)
inactive: bafetinib 0.037 | [1] -0.12 | dasatinib -0.154 | [4] 0.013 | tipifarnib 0.041 | [6] -0.072 | [7] 0.028 | [9] 0.213 | entinostat -0.067 | vorinostat 0.156 | citarinostat 0.1 | [10] -0.299 | [11] -0.039

WARS1 (UniProt G3V227)
inactive: bafetinib 0 | dasatinib -0.164 | [4] -0.42 | [7] 0.045 | [9] -0.115 | [10] -0.084

TMEM104 (UniProt Q8NE00)
inactive: [1] 0.172 | nilotinib 0.019 | [2] -0.003 | dasatinib 0.009 | [3] -0.013 | [4] 0.066 | [5] 0.095 | tipifarnib 0.035 | mubritinib -0.089 | [7] 0.08 | [8] 0.232 | vorinostat 0.068 | citarinostat -0.063 | silmitasertib 0.097 | [10] 0.143 | [11] -0.051

TSC2 (UniProt P49815)
active: [11] -0.594
inactive: bafetinib -0.024 | [1] 0.109 | [4] 0.066 | [5] 0.047 | tipifarnib 0.019 | mubritinib -0.048 | [6] -0.038 | [7] -0.074 | [8] 0.214 | entinostat -0.061 | vorinostat 0.125 | citarinostat 0.273 | silmitasertib 0.107 | [10] 0.105

TRIM5 (UniProt Q9C035)
Chain of UniProt Q9C035 (Q9C035 whole entry, looked up): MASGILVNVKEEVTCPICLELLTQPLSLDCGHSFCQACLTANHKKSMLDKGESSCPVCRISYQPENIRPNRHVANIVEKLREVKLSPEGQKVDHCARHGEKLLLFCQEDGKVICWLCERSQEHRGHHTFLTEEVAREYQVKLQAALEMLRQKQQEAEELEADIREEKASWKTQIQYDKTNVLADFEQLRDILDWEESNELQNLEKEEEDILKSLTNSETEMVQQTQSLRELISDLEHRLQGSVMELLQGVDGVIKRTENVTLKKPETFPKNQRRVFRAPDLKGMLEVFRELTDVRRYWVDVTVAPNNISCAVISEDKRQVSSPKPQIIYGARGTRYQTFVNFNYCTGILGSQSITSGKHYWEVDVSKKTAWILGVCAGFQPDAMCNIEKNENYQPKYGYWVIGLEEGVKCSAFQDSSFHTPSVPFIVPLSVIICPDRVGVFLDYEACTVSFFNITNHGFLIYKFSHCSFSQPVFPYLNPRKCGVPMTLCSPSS
inactive: dasatinib -0.088 | [4] 0.013 | [5] 0.133 | [6] -0.219 | [7] -0.085 | [9] -0.006 | entinostat 0.137 | [10] 0.024

TRIQK (UniProt Q629K1)
Chain of UniProt Q629K1 (Q629K1 whole entry, looked up): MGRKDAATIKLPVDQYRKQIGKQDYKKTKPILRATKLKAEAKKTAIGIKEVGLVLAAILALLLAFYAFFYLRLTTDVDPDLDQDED
inactive: bafetinib -0.059 | dasatinib 0.007 | [4] -0.007 | [5] -0.03 | mubritinib -0.002 | [6] 0.013 | [8] -0.044 | entinostat -0.083 | silmitasertib 0 | [10] -0.235

TTI2 (UniProt Q6NXR4)
Chain of UniProt Q6NXR4 (Q6NXR4 whole entry, looked up): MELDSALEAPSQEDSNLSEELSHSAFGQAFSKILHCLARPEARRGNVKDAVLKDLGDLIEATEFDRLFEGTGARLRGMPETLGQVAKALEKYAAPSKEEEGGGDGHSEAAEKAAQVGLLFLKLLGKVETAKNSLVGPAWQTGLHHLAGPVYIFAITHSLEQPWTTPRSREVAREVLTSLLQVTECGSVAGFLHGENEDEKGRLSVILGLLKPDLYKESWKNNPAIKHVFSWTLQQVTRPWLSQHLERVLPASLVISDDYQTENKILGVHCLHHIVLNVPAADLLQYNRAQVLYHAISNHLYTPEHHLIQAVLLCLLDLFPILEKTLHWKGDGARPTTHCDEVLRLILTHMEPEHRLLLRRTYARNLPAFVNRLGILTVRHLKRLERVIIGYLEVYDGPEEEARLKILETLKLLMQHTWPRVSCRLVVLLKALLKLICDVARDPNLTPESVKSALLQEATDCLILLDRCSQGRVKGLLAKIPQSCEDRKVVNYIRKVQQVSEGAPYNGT
inactive: bafetinib 0.06 | nilotinib -0.028 | [2] -0.068 | dasatinib -0.005 | [3] 0.077 | [4] -0.017 | [5] -0.007 | tipifarnib -0.059 | mubritinib -0.063 | [6] 0.024 | [7] -0.038 | [8] 0.016 | [9] -0.074 | entinostat -0.004 | citarinostat -0.035 | silmitasertib -0.047 | [10] 0.059 | [11] -0.023

UTP20 (UniProt O75691)
inactive: tipifarnib 0.089 | [10] 0.009

WDR46, A0A0G2JJL1
inactive: bafetinib 0.339 | nilotinib -0.094 | [2] 0.202 | dasatinib 0.381 | [3] 0.105 | tipifarnib 0.171 | mubritinib -0.051 | [6] 0.222 | [8] 0.515 | [9] 0.146 | entinostat -0.113 | citarinostat -0.163 | silmitasertib 0.247 | [10] 0.284 | [11] 0.013

WDR4 isoform 3 (UniProt P57081)
inactive: bafetinib 0.125 | [1] 0.057 | [6] -0.103 | entinostat -0.02 | vorinostat -0.118 | [10] -0.135

XRCC1 (UniProt P18887)
inactive: [1] 0.019 | dasatinib 0 | [4] 0.123 | [5] 0.063 | [6] -0.011 | [7] -0.183 | entinostat 0.064 | vorinostat 0.228 | [10] -0.211

WARS1 (UniProt G3V3P2)
inactive: bafetinib -0.076 | [6] -0.196 | entinostat -0.074
